PubChem BioAssay AID1259240 (Keith Lab, Institute of Cancer Science, University of …, 2017)
A number with no mark means an inactive call. Activity calls are given as the source filed them. No stated cut-off is given here; in the data, active means fold change mostly below about -2 (no sharp cut-off); inactive means mostly above about -1.8.

Assay: TERT promoter activity modulators, primary screen, cell-based, luciferase reporter, human (AID 1259240)
Details: A2780 TERT promoter luciferase reporter, 16 h; at 20 µM, fold versus average of vehicle-only wells

| Structure (SMILES) | outcome | fold change |
| --- | --- | --- |
| CC(C)Cc1nnc(NC(=O)CSc2nc(N)cc(=O)[nH]2)s1 | active |  |
| c1ccc2c(c1)CCN2c1nnc(Cc2ccncc2)c2ccccc12 |  | -1.29 |
| CCOC(=O)/C(=N\OC)c1cn2cc(Br)ccc2n1 |  | 1.2 |
| COCCNC(=O)Cn1cc(/C=C2/C(=O)N(C)c3ccccc32)c2cc(Br)ccc21 |  | -1.01 |
| COc1cc(OC)cc(-c2cc(N)n(S(=O)(=O)Cc3ccccc3)n2)c1 |  | 1.16 |
| COc1cc(NC(=O)C2CCCN(S(=O)(=O)c3ccc4c(c3)oc(=O)n4C)C2)cc(OC)c1 (stereo not given) |  | 1.09 |
| O=C(Nc1ccc(F)cc1)c1c[nH]n2c(=O)cc(C3CCNCC3)nc12 |  | -1.37 |
| O=c1[nH]c(-c2ccc3nsnc3c2)nc2ccccc12 | inactive |  |
| CCOC(=O)N1CCC(Nc2c(N3CCOCC3)c(=O)c2=O)CC1 |  | -1.09 |
| O=C1c2cccnc2C(=O)N1CNc1ccc(Cl)cc1 |  | 1.07 |
| CCc1nccn1S(=O)(=O)c1ccc(OC)c(OC)c1 |  | -2.54 (active) |
| O=C1C(c2sc3ccccc3c2O)=Nc2c1ccc1ccccc21 | active |  |
| Cc1ccc(-c2cc(N)n(S(=O)(=O)c3cccc4nsnc34)n2)cc1 |  | -1.42 |
| CCc1cccc2c1NC(=O)C2(O)CC(=O)c1cccs1 (stereo not given) |  | 1.14 |
| COC(=O)c1c(NC(=O)Cn2nc(C)c([N+](=O)[O-])c2C)sc2c1CCCC2 |  | -1.68 |
| Cc1cccc(CCn2c(=O)c3ccccc3n(Cc3cc(=O)n4ccccc4n3)c2=O)c1 |  | -1.38 |
| O=c1c(O)c(-c2ccc3c(c2)OCO3)oc2ccccc12 |  | 1 |
| COc1cc(Nc2nc3ccccc3n3cnnc23)cc(OC)c1OC |  | 1.1 |
| CCOC(=O)C1=C(CS(=O)(=O)c2ccc(F)c(Cl)c2)NC(=O)NC1c1ccc(Cl)cc1 (stereo not given) |  | 1.33 |
| O=c1oc2cc(O)ccc2cc1S(=O)(=O)c1ccccc1 |  | -1.16 |

| Structure (SMILES) | outcome | fold change |
| --- | --- | --- |
| CCOc1ccc2[nH]c(C)c(CN3CC4(C)CC3CC(C)(C)C4)c(=O)c2c1 (stereo not given) |  | -1.96 |
| O=C(NCCc1c[nH]c2ccccc12)c1cc2ccccn2n1 |  | 1.7 |
| NC(=O)c1sc2nc(C3CC3)cc(-c3ccc(Br)cc3)c2c1N |  | -1.28 |
| CCN1C(=O)C2(/C(=C(/O)c3ccc(OC)cc3)C(=O)C(=O)N2CCOC)c2ccccc21 (stereo not given) |  | 1.29 |
| CCOC(=O)Cc1nnc2c(Nc3ccccc3Cl)nc3nonc3n12 |  | -1.8 |
| Cc1cc(S(=O)(=O)n2nc(-c3cccc(F)c3)cc2N)ccc1F |  | -1.3 |
| c1ccc(Nc2c(-c3ccc(N4CCOCC4)cc3)nc3cnccn23)cc1 |  | 1.08 |
| COc1cc(-c2nc3s/c(=C\c4ccccc4Br)c(=O)n3n2)cc(OC)c1OC |  | 1.02 |
| Cc1cc(C)c2sc(-c3ccccc3)cc(=O)c2c1 |  | -37 (active) |
| CN1CCN(C(=O)c2ccc3c(Cl)c4c(nc3c2)CCC4)CC1 |  | 1.03 |
| O=c1/c(=C/c2ccco2)sc2nc(-c3ccccc3Br)nn12 |  | 1.48 |
| CC1(C)CC2CC(C)(CN2C(=O)CSc2nc(-c3ccco3)cc(C(F)(F)F)n2)C1 (stereo not given) |  | -1.47 |
| Cc1ccc(-n2c(C)c3c(C)nn4cc(C)cc4c3c2C)cc1 |  | -2.26 (active) |
| CCN(CC)CCNC(=O)CN1C(=O)COc2ccc(S(=O)(=O)N3CCOCC3)cc21 |  | -1.1 |
| COc1ccccc1NC(=O)Nc1ccc2c(c1)C(=O)OC2 |  | 1.33 |
| COc1ccc(Nc2c(-c3cccc(O)c3)nc3ncccn23)cc1 |  | 1.03 |
| C=CCNc1nc2c(c(=O)[nH]c(=O)n2C)n1CCOc1ccccc1 |  | -1.07 |
| O=C(C1CCN(S(=O)(=O)c2cccc3cccnc23)CC1)N1CCn2c1nc1ccccc12 |  | 1.05 |
| O=[N+]([O-])c1c(Nc2ccc(Cl)cc2)n[nH]c1-c1nnco1 |  | -2.07 (active) |
| COCCn1cc(/C=C2/C(=O)Nc3ccccc32)c2ccccc21 |  | 1.23 |
